# Laboratory results as given in the supplement of paper PMC11417369.
# Whole data set: some 25,000 sequences, median “ln(normalized median fluorescence intensity)” near 9.7, cut for the highest 2% near 11. For the sample, the highest values were picked, then their nearest neighbours and some sequences at random.
# Test system: PfAP2-HC AP2 domain (GST-tagged)
# Test: gcPBM binding intensity (ln(normalized median fluorescence intensity)); higher = stronger DNA binding
# Procedure, shortened: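 Binding intensity is defined as the maximum Masliner-normalised natural-log median intensity across replicate spots for either probe orientation. It was measured on an Agilent 4 × 180k array of primer-extended double-stranded 36-bp intergenic genomic probes and negative controls, to which GST-tagged P. falciparum DNA-binding domains made in E. coli were applied for 1 h in 1× PBS with 1% milk, 0.2 mg/ml BSA, 0.5% salmon testes DNA and 0.03% Triton X-100. Detection was by Alexa488 anti-GST antibody and scanning at 488 nm.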
row,Sequence,gcPBM binding intensity (ln)
1,TCATACTGTATATTTTGTACTTATATATATATTATA [XGTACX_site6136],10
2,AAAAAATAGTGGTATGCATGTCCCTTGTATTTTCTT [TGCATGCA_site587],9.63
3,AAGTTCAAAATAAATGGTACAGAAGTATATATATCA [XGTACX_site174],9.75
4,TATATAAACACGTACACACACATATCTGTATTTATA [CACACA_site5858],10.4
5,CCCTTAATATAAAGCACACATATATATAATATATAT [CACACA_site4439],9.79
6,AATGAACAGACGAGCACACACACACCCATATATATA [CACACA_site1018],10.9
7,ACGATATTTTTGGTGACACACATATATATATATATA [CACACA_site126],9.8
8,TTTAATAATATAATGTGTACTTAAAAATTTATATAT [XGTACX_site5821],9.44
9,TATATATAGAAACACACACACATATATATATATATA [CACACA_site773],10.5
10,GAAATAAGTTAAAATAGTACGTAGTGTTCCTTAAGT [XGTACX_site6557],9.81
11,TCTTTTTAAATATATACACACCGTGTCTACAGATAC [CACACA_site5784],9.88
12,ATAAAAAAAGGACACACACACATATATTTATTTATA [CACACA_site7438],10.5
13,AAAAAATTAACCGTAACACACACACCGATATATATA [CACACA_site9312],10.5
14,CACAGACACGGACACACACACACACCGATATATATA [CACACA_site4353],11.2
15,AGGTGATTAATATATACACACATACATATATATATA [CACACA_site8913],10
16,TCTTTTAAACAGTACACACACACATATATATATATA [CACACA_site924],10.7
17,ACATATATATATATATATATATATATATATAGATAG [CACACA_negctrl_site783],9.92
18,ACATTCACAAAATTTTGTACACATATATATATATAT [XGTACX_site3518],9.96
19,TTATAAAATGGGCAAACACACACAAAAAAAAGATAT [CACACA_site8476],10.9
20,CATTTACATGCCAACATGCACTGAACAATCTTTATA [GTGCAC_site9797],9.68
21,GAGAACATTGATACACGTACATAAGTTATAAGTATT [XGTACX_site7665],9.71
22,ATATAACATGGACACACACACATATATATATATTAT [CACACA_site6135],10.4
23,ATATATGGGGCGCAGGAAAAGAGTTTTGGAAATAAA [CACACA_negctrl_site1265],9.63

row,Sequence,gcPBM binding intensity (ln)
1,AAAAAAAAAAAAAACACACACACACCCATAAATATA [CACACA_site151],11.2
2,AAAAAAAAAAAACACACACACACATACAAAATATAT [CACACA_site1448],11.3
3,TATTTTGTTCTTTCCACACACAAATACAGATATTGT [CACACA_site6097],10.1
4,AAAGAAAAAAAAAACACACACACACCCATTCAATAT [CACACA_site38],11.4
5,AAAAACCATTGGCACACACACATAATATATAATATA [CACACA_site4903],11.4
6,TATAGACAAACACATACATGCATACATACATACATA [TGCATGCA_site273],9.75
7,AGTATACATATATATACACACATATATATATATATA [CACACA_site300],9.8
8,AATATAAACACAAACACACACATATATATATATATA [CACACA_site4307],10.1
9,ATTTGAAATGCATGAACACACACAGCTATAAATGCA [CACACA_site8229],9.82
10,AAAAAGAAAATATATACACACCAAAAAAAAAAAAAA [CACACA_site5698],9.75
11,AAATGAATAAAATTTATTTATAAAAGAAAAATCACA [GTGCAC_negctrl_site225],9.57
12,TCATTTCACAGACACACACACACAATATATTTCCTT [CACACA_site9295],10.8
13,TTTTTGTAATGACACACACACAAACAGAAAAAATAA [CACACA_site7062],10.2
14,AATTTTTTTTAATGATGTACTTTTTGAAAATAAACT [XGTACX_site4221],9.31
15,ATATATATTTATAATCGTACGTACCTAACAATACAA [XGTACX_site4510],9.62
16,CACACGCACGAACACACACACACACGCACGCACATA [CACACA_site6305],10.7
17,CAATATAAAAAACACACGCACACAAAAAAAAAAAAA [CACACA_site3521],10.3
18,AAAAAAATTAAACACACACACACATATATATATATA [CACACA_site4718],11.5
19,AATCCTTACAGACACACACACACGAATAAATAAAAA [CACACA_site480],10.6
20,CACCCACCCAGACACACACACACAAAAAAAAAAAGA [CACACA_site499],11.2
21,TTACTCAAACAAACAAAAAAAAAAAAAAAAAAAAAA [TGCATGCA_negctrl_site457],8.89
22,AAACTTGACAGACACACACACACATATATAAAAAAA [CACACA_site757],10.4
23,TAAATAAATTTATACACACACACACCCATATATATA [CACACA_site849],10.9

row,Sequence,gcPBM binding intensity (ln)
1,CTCCATATGAAACACACACACAAATGAAAAAAATAT [CACACA_site3018],11
2,ATATTGACAGGAAAAATTTTCTTTGAATCTTTAAAA [CACACA_negctrl_site1191],9.29
3,ATGTTTTATATTTTTTTTTTGTTTGCTTGTTTCCTC [CACACA_negctrl_site870],9.57
4,GAAAATAAAAAATATGAACACACATATATAACAAAA [CACACA_site7975],10.5
5,AAGAAAAAAAAAAAAACACACATATATATATATATA [CACACA_site2027],10.2
6,TTTTCTAAAGTAAGTTAAGATATGCAAAAAAAAGAA [GTGCAC_negctrl_site242],9.62
7,TAAATCCGTTTGATGGGTACATACATACATACATAT [XGTACX_site8889],9.73
8,TCACAAATGTATTATACACACAAGTTTTCTTTAATA [CACACA_site4107],9.71
9,AATAAAAAAAAACGCACACACAAATATATTCCATTC [CACACA_site1224],10.4
10,TATTTATTGTGATACTTATATTACTTAATGATTAAA [CACACA_negctrl_site676],9.41
11,AATATAAGGATATATACACACATAAATACATACATA [CACACA_site7859],9.99
12,TCATATATTCAAAAATTTAAAGTTAATAAAACTTGA [CACACA_negctrl_site1546],9.06
13,CATATACAGAAACACACACACACATAAATAAATATA [CACACA_site1343],11
14,ATTTTAATATAAAATACACACTACTATTATAAATAT [CACACA_site4917],9.64
15,ATGTACTATGATAATGCATGCAATAATACATTTTTA [TGCATGCA_site318],9.6
16,AATACATACGGACACACACACACATATATATATATA [CACACA_site5884],11.6
17,TATCAAAATTAGTATACACACAAAATTAATCAAATA [CACACA_site7117],9.86
18,AAAAAATAAAAAAAAACACACACATACAAGCATATA [CACACA_site8451],11.1
19,TTTTAAGAAAAAAAATGTACACATGAAAATAGTGAA [XGTACX_site5898],9.5
20,GTAAAAAAATAGCACACACACAAAAACACGCACAAA [CACACA_site6723],11.4
21,TACAGACAGAAACACACACACACGCATAAAAAAAAA [CACACA_site1514],10.5
22,CCATAAAAAGGATACACACACACACCGACATATATA [CACACA_site4653],10.9
23,ACCTATTTCAAACACACACACACACTAACAAACATA [CACACA_site8233],10.8

row,Sequence,gcPBM binding intensity (ln)
1,AAAATGAACAAACACACACACATATATATATATATA [CACACA_site2403],11.2
2,TATATATGTATCAAGTGTACAGTTTTAAAAAAAAAA [XGTACX_site6011],9.67
3,TTTTTTATTATTATGTGTACGAATATGTGCATATAA [XGTACX_site1364],9.65
4,ATATAATGAATTATTAGAAAATAAAATGAATAAAGT [CACACA_negctrl_site690],9.87
5,CACAAACAAAAACACACACACACACCCACAAAAATG [CACACA_site2429],11
6,TTTCAAAAAAATAATGTGCACATTAGAAAATAAATA [GTGCAC_site9416],9.78
7,CATATATAACAATTCTCACACATAAAAAAAAAAAAT [CACACA_site4564],9.76
8,AAAAAAATAAAGGATATACACACTAATTATATATAT [CACACA_site2812],9.81
9,AAAGGATACAGACACACACACACATATATATATATA [CACACA_site906],10.8
10,TCCCAATTTATTATGTGTACTTATTATATACATATA [XGTACX_site4033],9.72
11,CATACATAGATATATACACACATACCTATAAATACA [CACACA_site6513],10.2
12,GTATCAAAAGAATACACACACACATACATATATATA [CACACA_site3796],11.3
13,ATTTTTTTGTTATTGTTGAAAAGATGGTTCTTTTTT [CACACA_negctrl_site1346],9.52
14,AGCACATTATTCAAAAGTACAAATAGGTATTGTATA [XGTACX_site6107],9.59
15,TATATATATAAAAAAAGTACGTATTTAATAAAAATA [XGTACX_site4992],9.88
16,AATAAATTGGTATGTTGTACAAAGTAACCATCGATT [XGTACX_site2823],9.75
17,TCCTTATTACTTTTTTAAGTCGTAATGAAAGAAAAA [CACACA_negctrl_site1497],9.15
18,ACGGACTTAAAATACACACACACCAAAAAAAAAAAA [CACACA_site7304],10.2
19,TTTAAAAAAAAAAAAAAAAATTAAATGAATTATTAA [CACACA_negctrl_site1121],8.95
20,GACACAAAAAAATAATAATAATAATAATAATAAATA [XGTACX_negctrl_site145],9.75
21,AAGAATACACCACGCACACACACTTGAGAAAAAATA [CACACA_site3828],11.2
22,AAAAAAAAAAAAAAAACACACATACACGCACGCACA [CACACA_site7569],10.8
23,TGATAATAAGCATACACACACACACCCAAAAAAAAA [CACACA_site721],11.2
